# IL-1B inflam inh = qHTS for Inhibitors of Inflammasome Signaling: IL-1-beta AlphaLISA Primary Screen | THP-1 LPS/ATP IL-1B secretion, AlphaLISA, 16 h; stronger effect = lower value | activity change, % at 57.5 µM | hit rate 4.7% among 360,000 | AID 743279, 2014; in the data active = activity change below about -50%; inconclusive = mostly about -30% to -49%
#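 THP-1 cells pretreated 1 hr with compounds (up to 57.5 uM final), then stimulated with LPS (250 ng/mL final) plus ATP (1.25 mM final); secreted IL-1B measured by AlphaLISA after 16 hr, decreased signal indicating inhibition.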
# CtBP-E1A blk = qHTS Assay for Inhibitors of the CtBP/E1A Interaction; AlphaScreen GST-E1A/His-CtBP binding, 1536-well; stronger effect = lower value; hit rate 0.49% among 340,000; activity change, % (test concentration not listed); in the data active = activity change below about -65%; inconclusive = mostly about -30% to -63%
#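 Steps: dispense buffer (Tris pH 8.0, NaCl 300 mM, TCEP 1 mM, BSA, Tween 20); add 5X protein mix (GST-E1A, His-CtBP, 125 nM each); pin 23 nL compound; 2 h at 37 °C, dark; add 5X beads (50 ug/mL); 1 h; read.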
# DT40 TDP1 CPT = qHTS for Inhibitors of human tyrosyl-DNA phosphodiesterase 1 (TDP1): qHTS in cells in presence of CPT | Potency, µM (titrated, usually from 46.2 µM), actives largely listed as inhibitors | AID 686979, 2013 | hit rate 12% among 420,000 | chicken DT40 Tdp1-/-;hTDP1 cells + 20 nM CPT, ATP luminescence, 48 h; also: nearly all actives have a fitted effect of over 55% in size
#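 Cell growth measured by CellTiter-Glo luminescence after a minimum 48 h, 37 C compound exposure with 20 nM CPT in Tdp1-knockout DT40 cells stably expressing hTDP1, seeded 400/well; qHTS titration format.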
# TDP1 inh = qHTS Assay for Inhibitors of Tyrosyl-DNA Phosphodiesterase (TDP1). Potency, µM (top dose mostly 130 µM), most hits filed as inhibitors. hit rate 0.28% among 350,000. recombinant TDP1, AlphaScreen DNA substrate cleavage. Tyrosyl-DNA phosphodiesterase 1 (Homo sapiens), Q9NUW8; also: nearly all actives have a fitted effect of over 40% in size
# Target sequence (Q9NUW8 whole entry, looked up): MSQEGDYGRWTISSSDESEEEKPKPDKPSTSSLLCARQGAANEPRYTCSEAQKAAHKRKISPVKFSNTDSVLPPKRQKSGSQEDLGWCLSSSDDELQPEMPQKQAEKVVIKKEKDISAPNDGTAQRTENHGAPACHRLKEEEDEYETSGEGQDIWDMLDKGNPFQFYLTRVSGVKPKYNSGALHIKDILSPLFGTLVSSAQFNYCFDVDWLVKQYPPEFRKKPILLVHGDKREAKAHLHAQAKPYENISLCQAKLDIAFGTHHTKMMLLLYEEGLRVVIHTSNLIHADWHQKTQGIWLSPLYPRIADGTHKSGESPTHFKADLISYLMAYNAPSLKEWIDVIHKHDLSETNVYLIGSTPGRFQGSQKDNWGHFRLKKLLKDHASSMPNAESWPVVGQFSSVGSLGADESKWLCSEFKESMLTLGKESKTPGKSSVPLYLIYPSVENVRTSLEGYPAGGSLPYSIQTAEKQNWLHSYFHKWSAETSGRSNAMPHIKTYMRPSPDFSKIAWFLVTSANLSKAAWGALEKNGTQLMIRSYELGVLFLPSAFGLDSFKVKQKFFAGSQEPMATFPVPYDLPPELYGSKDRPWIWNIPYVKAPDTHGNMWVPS
#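 E. coli-derived human Tdp1, 1 nM final. Cpd preinc 15 min RT; substrate 15 nM final, 5 min RT; AS bead mix 10 ug/ml final, 10 min RT. Signal loss = tyrosine-FITC cleavage. No-enzyme wells = max signal.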
# Six1-Eya2 inh = qHTS Assay for Inhibitors of the Six1/Eya2 Interaction. Homeobox protein SIX1 (Homo sapiens) + Protein phosphatase EYA2 (Homo sapiens), …. AID 651725, 2012. AlphaScreen GST-Six1/His-Eya2 binding, biochemical; stronger effect = lower value. activity change, % (test concentration not listed). hit rate 0.56% among 360,000; in the data active = activity change below about -65%; inconclusive = mostly about -30% to -63%
#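 AlphaScreen with GST-Six1 and His-Eya2 (5X mix: 250 nM and 500 nM), glutathione donor and nickel acceptor beads; buffer 50 mM Tris pH 8.0, 300 mM NaCl, 1 mM TCEP; 1 h at 37 C in the dark.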
# DT40 TDP1 no CPT = qHTS for Inhibitors of human tyrosyl-DNA phosphodiesterase 1 (TDP1): qHTS in cells in absence of CPT. DT40 Tdp1-/- hTDP1 cells, no CPT, ATP luminescence, 48 h. Potency, µM (titrated, usually from 46.2 µM), actives largely listed as inhibitors. hit rate 15% among 420,000. AID 686978, 2013; also: nearly all actives have a fitted effect of over 55% in size
#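 Camptothecin absent (DMSO only). Human TDP1-complemented DT40 knockout cells, 400 cells/well, 37 °C for minimum 48 hr; ATP measured via CellTiter-Glo, 30 min dark incubation, luminescence.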
# Numbers stand for hits; . = inactive; ? = inconclusive; / = no result given; [ ] = remark or other dose. The list is not random: actives were taken first. Their share in the collection is about 18%. Unless noted, calls follow the shape of the dose curve; as a rule, active = well fitted curve in the direction sought with a large enough effect; inconclusive = small, poorly fitted or top-dose-only effect, or another doubt; inactive = no such curve, though single readings can be large; an effect the other way counts as inactive or inconclusive.
SMILES,IL-1B inflam inh,CtBP-E1A blk,DT40 TDP1 CPT,TDP1 inh,Six1-Eya2 inh,DT40 TDP1 no CPT
CCN1CCN(C(c2cccs2)C(C)NC(=S)Nc2cc(C)ccc2C)CC1 (stereo not drawn),.,.,?,.,.,.
COc1cccc(/C=C/C(=O)c2ccc3c(c2)OCCO3)c1OC,-99,.,4.1µM,/,.,?
CNCc1c(OCc2ccccc2)ccc2ccccc12,-86,.,?,.,.,?
O=C1Cc2ccccc2C(c2ccc(Cl)cc2Cl)N1 (stereo not drawn),.,.,.,.,.,.
COc1ccc(S(=O)(=O)N(C)C[C@@H]2OCc3cnnn3CCCC(=O)N([C@@H](C)CO)C[C@H]2C)cc1,.,.,.,/,.,.
CC1=C(C(=O)OCc2ccccc2)C(/C=C/c2ccccc2)NC(=S)N1 (stereo not drawn),?,.,16.4µM,.,.,29.1µM
O=Cc1c(Sc2ccccn2)nc2ccccn2c1=O,-86,.,?,.,.,?
COc1nnc(-c2ccc(N3CCCCC3)c(NC(=O)c3ccc(C)cc3)c2)c2ccccc12,/,/,.,.,/,.
COc1cc(S(=O)(=O)NC2CCCC2)ccc1Cl,.,.,.,.,.,?
NS(=O)(=O)c1ccc(N/N=C2/CCCCC2C2CCCCC2)c([N+](=O)[O-])c1 (stereo not drawn),-112.1,?,20.6µM,.,?,10.3µM
O=[N+]([O-])c1cccc(-c2nc3ccccc3s/c2=N/O)c1,-81,.,.,.,.,?
CCCC(=O)C1=C(N2CCCC2)CC(C)(C)C(C(=O)OC)C1=O (stereo not drawn),.,.,.,.,.,.
CSc1cccc(N2C(=O)N(CC(=O)NCc3ccccc3Cl)c3ccccc3S2(=O)=O)c1,/,/,?,.,/,16.4µM
O=C(Nc1cccc(-c2nnc(-c3ccccc3)o2)c1)c1ccc(Br)o1,.,.,18µM,.,.,?
CCN(Cc1ccccc1)C(=O)Cc1c[nH]c2ccccc12,.,.,.,.,.,.
Cc1cccc(C2=NN(c3ccccc3)[C@H](CO)[C@H]2c2ccccc2)c1,.,.,?,.,.,?
COc1ccccc1C(CNC(=O)COc1cc(C)ccc1Cl)N1CCCC1 (stereo not drawn),-64,.,?,.,.,?
CCNc1ncc2nc(C)c(=O)n(CCC#N)c2n1,/,/,.,/,/,.
COc1ccc(C(C[N+](=O)[O-])c2c(-c3ccccc3)cc3ccccn23)cc1OC (stereo not drawn),.,.,7.3µM,.,.,15µM
O=C1C2CCCCN2C(=O)N1CCCCN1CCN(c2cccc(C(F)(F)F)c2)CC1 (stereo not drawn),?,.,10µM,/,.,?
O=C(CCSc1nc(-c2ccco2)cc(C(F)(F)F)n1)NCc1ccccn1,.,.,.,.,.,.
CCCOC(=O)c1cccc(Nc2nc(C(=O)OCC)nc3ccccc23)c1,/,/,16µM,/,/,13µM
COc1cccc(/C=N/NC(=S)Nc2cccc(C(=O)O)c2)c1O,.,-91,?,.,-92,.
O=C(C1=C[C@@H](c2ccc(Br)cc2)C[C@@H](OCc2ccc(CO)cc2)O1)N1CCN(Cc2ccccc2)CC1,?,.,?,.,.,23µM
O=C(C1CC1)N(Cc1nc2ccccc2c(=O)[nH]1)Cc1cccs1,.,.,?,.,.,?
SMILES,IL-1B inflam inh,CtBP-E1A blk,DT40 TDP1 CPT,TDP1 inh,Six1-Eya2 inh,DT40 TDP1 no CPT
O=C(NCCc1ccncc1)Nc1cccc(Cl)c1,.,.,.,.,.,.
CC(C)Cn1c(O)c(/C=C2\C=NN=C2c2ccccc2)sc1=S,-88.8,?,?,.,?,?
NC(=O)NC(=O)C(Nc1ccc(N2CCCCC2)cc1)c1ccccc1 (stereo not drawn),.,.,.,.,.,.
CC(=O)N1CCSc2ccc(S(=O)(=O)NCc3ccccc3)cc21,.,.,?,.,.,?
OCC(O)C(O)[C@H](O[C@H]1OC(CO)C(O)C(O)C1O)[C@H](O)CO (stereo partly drawn),/,/,.,.,/,.
O=[N+]([O-])c1ccc(N2CCCCC2)nc1N1CCCCC1,.,?,?,.,?,21µM
CCOc1ccc(NC(=O)CN(C)C(=O)C2CC(=O)N(c3cccc(SC)c3)C2)cc1OCC (stereo not drawn),.,-72,.,/,-65,.
CCN(CC)CCNC(=O)c1ccc2c(=O)n3nc(Nc4cccc(Cl)c4C)sc3nc2c1,/,/,4.6µM,.,/,2.6µM
COC(=O)C(Cc1c[nH]c2ccccc12)NC(=O)C(=O)c1c[nH]c2ccccc12 (stereo not drawn),.,.,.,.,.,.
CCN(CC)S(=O)(=O)c1csc(C(=O)NC2CCCCC2)c1,.,.,.,.,.,.
Cc1ccc(Nc2ccccc2)cc1,.,.,.,.,.,.
COc1ccc(CCC(=O)NCc2nc3cccnc3n2Cc2ccc(C)cc2)cc1,/,/,?,.,/,23µM
Cc1ccc(Cl)cc1NC(=O)Cn1c(=O)oc2cc(S(=O)(=O)N3CCCC3)ccc21,/,/,23µM,.,/,9.2µM
O=C(Nc1ccccc1Cl)N1CCN(c2ncccn2)CC1,.,.,.,.,.,.
Cc1cccc(OCCCCNCc2ccccc2)c1,-71.8,/,.,.,.,?
Cc1cc(-c2nc3ncccc3o2)ccc1NC(=O)c1ccc([N+](=O)[O-])o1,.,.,.,/,.,.
Cc1noc(C)c1C(=O)OCC(=O)Nc1cccc(S(N)(=O)=O)c1,.,.,.,.,.,.
C[C@@]12C(=O)N(c3ccc(Cl)cc3)C(=O)N1[C@@H]1c3ccccc3OC[C@@H]1[C@H]2c1ccccc1,.,.,?,.,.,?
CCc1ccccc1OCC(=O)OCC(=O)Nc1cc(C)on1,.,.,.,.,.,.

# High-throughput results: PubChem BioAssay, National Center for Advancing Translational Sciences (NCATS)
